Results: PubChem BioAssay (NCI)
The panel holds about 83,000 compounds, 20% with a hit somewhere; the sample as a whole holds those more often.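 Activity criterion: percent growth below 10, measured after cells in 96-well plates were exposed to a single compound concentration for 48 hours.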 Active and inactive are the calls of the source.

How the values were obtained:
Assay in all cases: NCI-60 one-dose screen, 48 h (100 = growth as untreated, 0 = no growth, -100 = all killed)
Conditions in all cases: 10 µM unless noted
SK-MEL-2 melanoma = tested on: SK-MEL-2 melanoma
EKVX NSCLC = tested on: EKVX NSCLC
SN12C renal = tested on: SN12C renal
UO-31 renal = tested on: UO-31 renal
TK-10 renal = tested on: TK-10 renal
ACHN renal = tested on: ACHN renal
CAKI-1 renal = tested on: CAKI-1 renal
CCRF-CEM leukemia = tested on: CCRF-CEM leukemia
MOLT-4 leukemia = tested on: MOLT-4 leukemia
RPMI-8226 leukemia = tested on: RPMI-8226 leukemia
OVCAR-8 ovarian = tested on: OVCAR-8 ovarian
OVCAR-5 ovarian = tested on: OVCAR-5 ovarian
OVCAR-4 ovarian = tested on: OVCAR-4 ovarian
SK-OV-3 ovarian = tested on: SK-OV-3 ovarian
IGROV1 ovarian = tested on: IGROV1 ovarian
HS 578T breast = tested on: HS 578T breast
NCI/ADR-RES ovarian = tested on: NCI/ADR-RES ovarian
SR leukemia = tested on: SR leukemia
OVCAR-3 ovarian = tested on: OVCAR-3 ovarian

Measured: growth

CCOC(=O)C1=C(C)NC(C)=C(C(=O)OCC)C1c1cc(Br)c(O)c(OC)c1
inactive: EKVX NSCLC 42.5% | SN12C renal 48.5% | UO-31 renal 40.3% | TK-10 renal 34.1% | ACHN renal 61.3% | CAKI-1 renal 30.1% | CCRF-CEM leukemia 19.9% | MOLT-4 leukemia 44.8% | RPMI-8226 leukemia 29.9% | OVCAR-8 ovarian 25.2% | OVCAR-5 ovarian 66.7% | OVCAR-4 ovarian 47.4% | SK-OV-3 ovarian 16.9% | IGROV1 ovarian 49.9%
active: SK-MEL-2 melanoma -7.22% | HS 578T breast 4.37% | NCI/ADR-RES ovarian -14.5%

CC(O)(CO)c1ccccc1 (configuration not stated)
inactive: SK-MEL-2 melanoma 106% | EKVX NSCLC 96.3% | SN12C renal 98.8% | UO-31 renal 91% | TK-10 renal 110% | ACHN renal 95.2% | CAKI-1 renal 104% | MOLT-4 leukemia 110% | SR leukemia 112% | RPMI-8226 leukemia 113% | OVCAR-8 ovarian 100% | OVCAR-5 ovarian 94.9% | OVCAR-4 ovarian 103% | SK-OV-3 ovarian 106% | IGROV1 ovarian 97.2% | OVCAR-3 ovarian 112% | HS 578T breast 100% | NCI/ADR-RES ovarian 103%

CC(Oc1ccc(C(=O)NS(=O)(=O)C(C)(C)C)cc1C(F)(F)F)c1ccc(Oc2ccccc2)cn1 (configuration not stated)
inactive: SK-MEL-2 melanoma 35.5% | EKVX NSCLC 86.5% | SN12C renal 86.1% | UO-31 renal 67.9% | TK-10 renal 79.7% | ACHN renal 89.4% | CAKI-1 renal 40.8% | MOLT-4 leukemia 98.5% | SR leukemia 25.9% | RPMI-8226 leukemia 94.8% | OVCAR-8 ovarian 75.2% | OVCAR-5 ovarian 101% | OVCAR-4 ovarian 93.1% | SK-OV-3 ovarian 104% | IGROV1 ovarian 64.8% | HS 578T breast 60.4% | NCI/ADR-RES ovarian 83%
active: OVCAR-3 ovarian 8.07%

C=C1C(=O)O[C@H]2[C@H]1CC/C(CNC(=O)/C=C/c1ccc(Br)cc1)=C\CC[C@@]1(C)O[C@@H]21
inactive: OVCAR-4 ovarian 44.7% | SK-OV-3 ovarian 46.6% | NCI/ADR-RES ovarian 38.5%
active: SK-MEL-2 melanoma -18% | EKVX NSCLC -47.8% | SN12C renal -66.5% | UO-31 renal -98.2% | TK-10 renal -67.9% | ACHN renal -58.6% | CAKI-1 renal -91.8% | CCRF-CEM leukemia -2.6% | MOLT-4 leukemia -22.7% | SR leukemia 0.986% | OVCAR-8 ovarian 2.52% | OVCAR-5 ovarian -51.4% | IGROV1 ovarian -27.9% | OVCAR-3 ovarian -91.4% | HS 578T breast -7.13%

CC(C)(C)OC(=O)N1CCN(c2ccc(N)cc2)C(=O)C1
inactive: SK-MEL-2 melanoma 111% | EKVX NSCLC 98.6% | SN12C renal 96.2% | UO-31 renal 87.4% | TK-10 renal 126% | ACHN renal 103% | CAKI-1 renal 98.3% | CCRF-CEM leukemia 107% | MOLT-4 leukemia 101% | OVCAR-8 ovarian 107% | OVCAR-5 ovarian 112% | OVCAR-4 ovarian 108% | SK-OV-3 ovarian 109% | IGROV1 ovarian 112% | OVCAR-3 ovarian 117% | HS 578T breast 105%

CCCN=C(N)c1ccc(NC(=O)c2ccc(C(=O)Nc3ccc(C(N)=NCCC)cc3)cc2)cc1
inactive: SK-MEL-2 melanoma 97.2% | EKVX NSCLC 96.1% | SN12C renal 93.1% | UO-31 renal 79.8% | TK-10 renal 99% | ACHN renal 91.8% | CAKI-1 renal 95% | CCRF-CEM leukemia 108% | MOLT-4 leukemia 78.2% | RPMI-8226 leukemia 90.6% | OVCAR-8 ovarian 95.7% | OVCAR-5 ovarian 94.8% | OVCAR-4 ovarian 99.7% | SK-OV-3 ovarian 95.6% | IGROV1 ovarian 96.6% | OVCAR-3 ovarian 102% | HS 578T breast 102% | NCI/ADR-RES ovarian 98.4%

CC(c1ccccc1)n1ccnc1CO (configuration not stated)
inactive: SK-MEL-2 melanoma 111% | EKVX NSCLC 93.3% | SN12C renal 102% | UO-31 renal 95.4% | TK-10 renal 88.2% | ACHN renal 103% | CAKI-1 renal 88.9% | CCRF-CEM leukemia 105% | MOLT-4 leukemia 107% | RPMI-8226 leukemia 95.6% | OVCAR-8 ovarian 112% | OVCAR-5 ovarian 104% | SK-OV-3 ovarian 96.8% | IGROV1 ovarian 94.2% | OVCAR-3 ovarian 115% | HS 578T breast 92.1% | NCI/ADR-RES ovarian 99.8%

O=CNc1cc(Cl)cc(Cl)c1
inactive: SK-MEL-2 melanoma 100% | EKVX NSCLC 96.7% | SN12C renal 95.9% | UO-31 renal 90.1% | TK-10 renal 101% | ACHN renal 101% | CAKI-1 renal 92.3% | CCRF-CEM leukemia 101% | MOLT-4 leukemia 97.5% | RPMI-8226 leukemia 99.1% | OVCAR-8 ovarian 99.8% | OVCAR-5 ovarian 97.5% | OVCAR-4 ovarian 113% | SK-OV-3 ovarian 115% | IGROV1 ovarian 103% | OVCAR-3 ovarian 123% | HS 578T breast 111% | NCI/ADR-RES ovarian 108%

Cc1ccc(S(=O)(=O)Nc2ccc(Cl)cc2)cc1
inactive: SK-MEL-2 melanoma 135% | EKVX NSCLC 90.4% | SN12C renal 94.3% | UO-31 renal 82.1% | TK-10 renal 118% | ACHN renal 99.8% | CAKI-1 renal 82.3% | CCRF-CEM leukemia 95.8% | MOLT-4 leukemia 105% | RPMI-8226 leukemia 101% | OVCAR-8 ovarian 102% | OVCAR-5 ovarian 97.3% | OVCAR-4 ovarian 89.7% | SK-OV-3 ovarian 112% | IGROV1 ovarian 98.9% | OVCAR-3 ovarian 115% | HS 578T breast 100% | NCI/ADR-RES ovarian 91.9%

CCCCCCNC(=O)Oc1ccc(/C(=C(/CC)Cc2ccccc2)c2ccc(OCCN(CC)CC)cc2)cc1
inactive: SK-MEL-2 melanoma 99.8% | EKVX NSCLC 81% | SN12C renal 73.5% | UO-31 renal 58% | TK-10 renal 93.1% | ACHN renal 89.4% | CAKI-1 renal 91% | CCRF-CEM leukemia 45.4% | MOLT-4 leukemia 35.2% | OVCAR-8 ovarian 61.4% | OVCAR-5 ovarian 83.2% | OVCAR-4 ovarian 66.4% | SK-OV-3 ovarian 89% | IGROV1 ovarian 76.6% | OVCAR-3 ovarian 72.4% | HS 578T breast 69.7% | NCI/ADR-RES ovarian 70.6%
active: SR leukemia -27.3%

Cn1/c(=N/NC(N)=S)ccc2ccccc21
inactive: SK-MEL-2 melanoma 117% | EKVX NSCLC 78.1% | SN12C renal 91.3% | UO-31 renal 62.7% | TK-10 renal 113% | ACHN renal 95.2% | CAKI-1 renal 95.7% | CCRF-CEM leukemia 63.9% | MOLT-4 leukemia 48.5% | RPMI-8226 leukemia 78.2% | OVCAR-8 ovarian 74.6% | OVCAR-5 ovarian 99% | OVCAR-4 ovarian 93.3% | SK-OV-3 ovarian 107% | IGROV1 ovarian 44.7% | OVCAR-3 ovarian 44.1% | HS 578T breast 103% | NCI/ADR-RES ovarian 77%

FCc1nc2nc(Cl)c(Cl)nc2[nH]1
inactive: SK-MEL-2 melanoma 107% | EKVX NSCLC 103% | SN12C renal 109% | UO-31 renal 94.5% | TK-10 renal 92.7% | ACHN renal 99.5% | CAKI-1 renal 91.6% | CCRF-CEM leukemia 104% | MOLT-4 leukemia 97.8% | RPMI-8226 leukemia 97% | OVCAR-8 ovarian 102% | OVCAR-5 ovarian 93.3% | SK-OV-3 ovarian 97.1% | IGROV1 ovarian 108% | OVCAR-3 ovarian 108% | HS 578T breast 101% | NCI/ADR-RES ovarian 107%

Cc1[nH]n(-c2cccc(Cl)c2)c(=O)c1/C=C1\C=Nc2ccc(Br)cc21
active: SN12C renal 3.46% | UO-31 renal -9.91% | TK-10 renal -51.3% | CCRF-CEM leukemia 6.42% | OVCAR-8 ovarian 9.67% | OVCAR-4 ovarian -89.9% | SK-OV-3 ovarian -25% | OVCAR-3 ovarian -47.2% | HS 578T breast 0.668%
inactive: SK-MEL-2 melanoma 73.4% | EKVX NSCLC 41.1% | ACHN renal 11.6% | CAKI-1 renal 22.4% | MOLT-4 leukemia 26.9% | RPMI-8226 leukemia 14.1% | OVCAR-5 ovarian 30.5% | IGROV1 ovarian 19.3%

O=C(Nc1nc2ccc(S(=O)(=O)Nc3ccc(C4(C(F)(F)F)CC4)cc3)cc2[nH]1)c1cnccn1
inactive: SK-MEL-2 melanoma 56.3% | EKVX NSCLC 65.3% | SN12C renal 44.9% | UO-31 renal 40.3% | TK-10 renal 65.9% | ACHN renal 43.5% | CAKI-1 renal 28.6% | CCRF-CEM leukemia 19.9% | MOLT-4 leukemia 38.7% | RPMI-8226 leukemia 30.3% | OVCAR-8 ovarian 55.4% | OVCAR-5 ovarian 56.8% | OVCAR-4 ovarian 46.1% | SK-OV-3 ovarian 58% | IGROV1 ovarian 40.3% | HS 578T breast 17.6% | NCI/ADR-RES ovarian 21%
active: OVCAR-3 ovarian -18.6%

COc1cc2oc(-c3cccc(C(=O)Nc4ccc(Cl)cc4)c3)cc(=O)c2c(OC)c1OC
active: CAKI-1 renal 8.22% | RPMI-8226 leukemia -18.3%
inactive: SK-MEL-2 melanoma 31.4% | EKVX NSCLC 48.2% | SN12C renal 33.2% | UO-31 renal 23.2% | TK-10 renal 38.6% | ACHN renal 33.2% | CCRF-CEM leukemia 28.5% | MOLT-4 leukemia 36.1% | OVCAR-8 ovarian 23.5% | OVCAR-5 ovarian 57.5% | OVCAR-4 ovarian 60.5% | SK-OV-3 ovarian 33.6% | IGROV1 ovarian 25.5% | OVCAR-3 ovarian 43.1% | HS 578T breast 33% | NCI/ADR-RES ovarian 26.2%

O=C1CCC(NC(=S)Nc2ccccc2)N1 (configuration not stated)
inactive: SK-MEL-2 melanoma 103% | EKVX NSCLC 117% | SN12C renal 97.4% | UO-31 renal 95.3% | TK-10 renal 101% | ACHN renal 109% | CAKI-1 renal 106% | CCRF-CEM leukemia 97.2% | MOLT-4 leukemia 106% | RPMI-8226 leukemia 101% | OVCAR-8 ovarian 107% | OVCAR-5 ovarian 111% | OVCAR-4 ovarian 107% | SK-OV-3 ovarian 117% | IGROV1 ovarian 102% | OVCAR-3 ovarian 106% | HS 578T breast 105% | NCI/ADR-RES ovarian 96.9%
